The inhibition is the drop in the measured response relative to a control, in per cent.

“And” between values parts separate entries of the source, which are not always exact repeats. Identical values can stand only once. Screen size: about 77,000 compounds; about 4,600 (6%) were called active. Roughly 1% stayed inconclusive and do not appear here. For the sample, actives were picked, then their nearest neighbours and some compounds at random. Unmarked numbers belong to inactive results.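 How the source made its calls: active means mean inhibition above about 93%, with at least 55% of replicates each passing it (limit read from the data, passing the limit was not always enough); inconclusive means only one of those two conditions holds; inactive means neither condition holds.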

Our source for the inhibition values is PubChem BioAssay AID624255 (Broad Institute, 2012).

A short description of the assay: growth inhibition of T. cruzi in host fibroblasts – cell-based, beta-gal Tulahuen parasites, NIH3T3 host, luminescence, primary screen (AID 624255). Conditions: T. cruzi beta-gal in NIH3T3, GalScreen luminescence, 90 h; at 8.34 µM; stronger effect = higher value.
On to `C[C@H](O)C#Cc1ccc2c(c1)O[C@@H](CN(C)Cc1cccnc1)[C@H](C)CN([C@H](C)CO)S2(=O)=O`, for which the inhibition is 46.1%.

For the molecule `COc1cccc(-c2ccc3c(c2)[C@@H]2[C@@H](CCN2S(=O)(=O)C2=NC(C)C=N2)[C@@H](CO)N3C)c1` (stereo partly drawn), the inhibition was 6.92%. Regarding `COc1ccc(S(=O)(=O)N(C)C[C@@H]2OCCCC[C@@H](C)Oc3ccc(N(C)C)cc3C(=O)N([C@@H](C)CO)C[C@@H]2C)cc1`, the inhibition was 46.8%.

Regarding `CC=Cc1ccc2n(c1=O)C[C@@H]1[C@@H](CO)[C@H](C(=O)NCCc3ccccc3)N(C(C)=O)[C@H]21` (mixture of isomers), the inhibition was 28.7%. Turning to `COc1ccc(S(=O)(=O)N2CCCCN3[C@H](CO)[C@H](c4ccc(C5=CCCCC5)cc4)[C@@H]3C2)cc1`, the inhibition was 88.5%. As to `COc1ccc(S(=O)(=O)Nc2ccc3c(c2)C(=O)N([C@H](C)CO)C[C@H](C)[C@@H](CN(C)C)OCCCC[C@H](C)O3)cc1`, the inhibition was 17.4% and 81.8%.

In the case of `C[C@H]1CN([C@@H](C)CO)S(=O)(=O)c2ccc(C#Cc3ccccc3)cc2O[C@H]1CN(C)S(=O)(=O)c1cn(C)cn1`, the inhibition was 27.9%.

As for `COc1ccc(C#Cc2ccc([C@H]3[C@@H](CO)N4CCCCN(S(=O)(=O)c5cn(C)cn5)C[C@H]34)cc2)cc1`, the inhibition was 50.5%. In the case of `C[C@@H]1CN([C@H](C)CO)C(=O)c2cc(C#CC3CCCC3)cnc2O[C@H]1CN(C)C(=O)C1CC1`, the inhibition was 32.3%. For `COc1cccc(S(=O)(=O)N2CCCCN3[C@H](CO)[C@H](c4ccc(-c5ccncc5)cc4)[C@H]3C2)c1`, the inhibition was 111% (active). As for `COc1ccccc1-c1ccc2c(c1)O[C@@H](CN(C)C)[C@H](C)CN([C@H](C)CO)S2(=O)=O`, the figure is 102% (active); as for `CC(=O)Nc1ccc2c(c1)C(=O)N(C)[C@H]1CC[C@H](CC(=O)NCc3ccccc3Cl)O[C@H]1CO2`, -40.6%.

Turning to `CCCNC(=O)C[C@H]1CC[C@@H]2[C@H](COC[C@H](O)CN2S(=O)(=O)c2ccccc2F)O1`, the inhibition was 11.7%.

With `C[C@@H]1CN([C@H](C)CO)S(=O)(=O)c2ccc(C#CC3CCCC3)cc2O[C@@H]1CN(C)C(=O)Cc1ccncc1`, the inhibition was 117% (active). For the molecule `CCCC(=O)Nc1ccc2c(c1)OC[C@H](C)N(CCC)C[C@@H](C)[C@@H](OC)CN(C)C2=O`, the inhibition was -74.1%. On to `CO[C@@H]1CC[C@@H]2CCOc3ccc(C#N)cc3C(=O)N(C)C[C@H](c3ccccc3)CC(=O)N(C)C[C@H]1O2`, for which the inhibition is 5.08%. Turning to `COc1cccc(NC(=O)C[C@@H]2CC[C@H]3[C@@H](COc4ccc(NC(=O)C5CCOCC5)cc4C(=O)N3C)O2)c1`, the inhibition is 24.1%. As to `COc1ccc(NC(=O)N(C)C[C@H]2Oc3cc(-c4ccncc4)ccc3S(=O)(=O)N([C@H](C)CO)C[C@H]2C)cc1`, the inhibition is 70.2%. For the molecule `CN(C)C(=O)[C@@H]1[C@@H](CO)[C@@H]2Cn3c(cccc3=O)[C@@H]2N1C(=O)C1CCC1`, the inhibition was -8.64%. On to `CCC(=O)N(C)C[C@H]1Oc2cc(C#CCC(C)C)ccc2S(=O)(=O)N([C@H](C)CO)C[C@H]1C`, for which the inhibition is 41.2%. Regarding `CO[C@H]1CN(C)C(=O)c2ccc(NS(C)(=O)=O)cc2OC[C@H](C)N(C(=O)C2CCC2)C[C@H]1C`, the inhibition was 11%. On to `COC(=O)[C@@H]1[C@@H](CO)[C@@H]2Cn3c(ccc(-c4ccccc4)c3=O)[C@@H]2N1C(=O)C1CC1`, for which the inhibition is 59.9%.

Turning to `O=C(C1CCC1)N1CCCCN2[C@H](CO)[C@H](c3ccc(-c4ccncc4)cc3)[C@@H]2C1`, the inhibition was 99.7% (active). `O=C(NCc1cccc(F)c1)[C@H]1[C@H](CO)[C@H]2Cn3c(cccc3=O)[C@@H]1N2`: the inhibition was 23.3%. Turning to `CCCN(C)C[C@H]1Oc2cc(C#CC3CCCC3)ccc2S(=O)(=O)N([C@H](C)CO)C[C@@H]1C`, the inhibition is 98.6% (active). Turning to `COc1ccc(NC(=O)N(C)C[C@@H]2OCCCC[C@H](C)Oc3ccc(NS(=O)(=O)c4c(C)noc4C)cc3C(=O)N([C@@H](C)CO)C[C@@H]2C)cc1`, the inhibition was 52.5%. For the molecule `C[C@H]1CN([C@@H](C)CO)S(=O)(=O)c2ccc(C3=CCCCC3)cc2O[C@@H]1CN(C)Cc1ccccc1`, the inhibition was 117% (active). With `COc1ccc(S(=O)(=O)N(C)C[C@H]2Oc3c(NC(=O)Nc4cccc5ccccc45)cccc3C(=O)N([C@@H](C)CO)C[C@H]2C)cc1`, the inhibition is 128% (active).

With `Cc1ccc(S(=O)(=O)Nc2ccc3c(c2)C(=O)N([C@@H](C)CO)C[C@@H](C)[C@H](CN(C)C(=O)NC(C)C)OCCCC[C@H](C)O3)cc1`, the inhibition is 46%. Then `C[C@H]1CN([C@@H](C)CO)C(=O)c2cc(C#CC(C)(C)O)cnc2O[C@H]1CN(C)C(=O)CC1CC1`, with -14.6%; and `O=C(Nc1ccccc1)N1C[C@H]2[C@@H](c3ccccc31)[C@@H](CO)N2Cc1cocn1`, with 65%; and `C[C@@H]1CCCCO[C@H](CN(C)S(=O)(=O)c2cn(C)cn2)[C@@H](C)CN([C@@H](C)CO)C(=O)c2cc(NC(=O)CCC(F)(F)F)ccc2O1`, with 28.2%. Turning to `CC(C)NC(=O)N(C)C[C@H]1Oc2ncc(C#CC3CCCCC3)cc2C(=O)N([C@H](C)CO)C[C@@H]1C`, the inhibition is 84.2%. Regarding `CN(C)C(=O)c1cccc(-c2ccc3c(c2)[C@H]2[C@H](CCN2C(=O)Cc2ccccc2)[C@H](CO)N3)c1`, the inhibition is 80.1%.

On to `CC=Cc1ccc2n(c1=O)C[C@H]1[C@H](CO)[C@@H](C(=O)NCc3ccncc3)N(Cc3cncnc3)[C@@H]21` (mixture of isomers), for which the inhibition was 37.5%.

For the molecule `CO[C@H]1CN(C)C(=O)c2ccc(NS(C)(=O)=O)cc2OC[C@@H](C)N(C(=O)c2ccc3c(c2)OCO3)C[C@@H]1C`, the inhibition is 22.5%.

Regarding `COCC(=O)N1C[C@@H](C)[C@H](OC)CN(C)C(=O)c2cc(NC(=O)c3cc(C)on3)ccc2OC[C@@H]1C`, the inhibition was 60.6%. Then `CC(C)NC(=O)Nc1ccc2c(c1)C(=O)N([C@@H](C)CO)C[C@@H](C)[C@@H](CN(C)C(=O)Nc1ccc(C(F)(F)F)cc1)OCCCC[C@H](C)O2`, with 45.6%.

As to `OC[C@H]1[C@@H](c2ccc(/C=C/c3ccccc3)cc2)[C@H]2CN(Cc3cccnc3)CCCCN21`, the inhibition is 23.4%.
